Screening data deposited in PubChem BioAssay by National Center for Advancing Translational Sciences (NCATS).
D2 PAM-1: D2 dopamine receptor (human) potentiation | P14416 | HEK293 T-REx D2, calcium flux, EC20 dopamine potentiation | potentiation, % at 10 µM | 340,000 tested, 0.34% active;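 active = potentiation over 3 SD above the plate norm, cut at about 30% in these data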
Target sequence (P14416 whole entry, looked up): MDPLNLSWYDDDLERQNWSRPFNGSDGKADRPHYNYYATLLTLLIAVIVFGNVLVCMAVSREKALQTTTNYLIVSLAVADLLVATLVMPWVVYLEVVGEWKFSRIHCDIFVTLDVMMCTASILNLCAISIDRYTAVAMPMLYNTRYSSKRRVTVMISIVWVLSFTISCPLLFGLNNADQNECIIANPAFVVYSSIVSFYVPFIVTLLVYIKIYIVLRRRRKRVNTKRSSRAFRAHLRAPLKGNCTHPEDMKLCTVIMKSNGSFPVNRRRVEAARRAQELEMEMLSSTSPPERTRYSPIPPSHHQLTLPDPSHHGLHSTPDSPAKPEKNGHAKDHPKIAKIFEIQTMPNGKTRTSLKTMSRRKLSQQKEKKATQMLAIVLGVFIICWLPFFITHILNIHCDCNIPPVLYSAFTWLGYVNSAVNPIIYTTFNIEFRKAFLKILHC
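Potentiation of an EC20 dopamine calcium response measured kinetically over 180 s, after a preceding 180 s compound-only read flagging agonists. Cells: inducible Hek293 Trex D2 line, 4000/well, cultured overnight at 30 C before dye loading.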
D2 antag: D2 dopamine receptor (human) antagonism; P14416; HEK293 TREx D2 cells, calcium flux, dopamine EC80; inhibition, % at 10 µM; 340,000 tested, 2% active; AID 485344; in the data active = inhibition above about 30%; inactive = below that, where a call was filed
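In this primary screen, negative modulation is detected by tracking calcium flux after an EC80 dopamine challenge in inducible HEK293 T-REx D2 cells preexposed to test compound for 180 s.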
D2 PAM-2: human D2 receptor positive allosteric modulation. P14416. DiscoveRx D2 beta-arrestin cells, luminescence, 90 min; 100% = 57 uM dopamine signal. potentiation, % (test concentration not listed). 360,000 tested, 0.23% active; in the data active = potentiation above about 50%; inconclusive = mostly about 30% to 49%
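D2 cells co-treated with compound plus 50 nM dopamine (EC20) for 90 min at 37 deg C to detect potentiation. Beta-arrestin recruitment was read as enzyme-fragment luminescence after 1 h at ambient temperature. Full response was set by 57 uM dopamine.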
D2 ag-1: activates the human D2 dopamine receptor; DiscoveRx PathHunter D2 beta-arrestin, luminescence, 90 min; 100% = 57 uM dopamine signal; AID 624465; activation, % (test concentration not listed); 360,000 tested, 0.084% active; in the data active = activation above about 40%; inconclusive = between about 15% and that limit
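Agonist mode: compounds alone added to overnight-plated D2 PathHunter cells for 90 min at 37 C, with 57 uM final dopamine (EC100) defining full response. Beta-arrestin recruitment detected by chemiluminescent reagent, read after 1 h at ambient temperature.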
D2 ag-2: D2 dopamine receptor (human) agonism; activation, % at 2 µM; 340,000 tested, 0.53% active; HEK293 T-REx D2 cells, calcium flux agonist mode; P14416; AID 485358;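 active = activation over 3 SD above normal in the single-dose calcium agonist read, cut at about 30% in these data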
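Tetracycline-induced HEK293 T-REx cells with force-coupled D2 receptor, plated overnight at 30 C, loaded with no-wash calcium dye. After a 10 s baseline, compound was pin-added and calcium flux read kinetically for 180 s; calcium rises flagged agonists.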
Hits are given with their value; n = inactive; u = inconclusive; x = no result given; ! = a repeat was not active. A selection: hits, their analogues and other compounds. The true share with any hit is near 2.4%.

SMILES	D2 PAM-1	D2 antag	D2 PAM-2	D2 ag-1	D2 ag-2
Cc1ccc(CSc2nc3cccnc3n2Cc2ccc(C(=O)NCCc3cccs3)cc2)cc1	n	x	x	x	n
Cc1cc(C)c(NC(=O)Cn2c(=O)oc3cc(S(=O)(=O)N4CCCCCC4)ccc32)c(C)c1	n	x	x	x	n
Cc1ccc(CSCCNC(=O)c2ccc(C)cc2)cc1	n	32	n	n	n
O=C(c1ccc(NC(=O)C2(c3ccccc3)CCOCC2)cc1)N1CCOCC1	n	31.7	n	n	n
S=C(NC1CCCCC1)NC1CC2CCC(C1)N2Cc1ccccc1 (stereo unspecified)	n	77	n	n	n
Cc1ccc2c(=O)cc(C(=O)Nc3c(C(=O)Nc4cccc(Cl)c4)oc4ccccc34)oc2c1	n	x	x	x	n
CCn1c(=O)cc(OCC(=O)NCCCN2CC(C)CC(C)C2)c2ccccc21 (stereo unspecified)	n	58	n	n	n
CCc1nnc2c3ccccc3nc(N3CCN(c4cc(C)ccc4C)CC3)n12	n	x	x	x	n
Cc1ccc(S(=O)(=O)Nc2ccc3c(c2)C(=O)c2ccccc2-3)cc1	x	x	n	n	x
O=C(CC1SC(N2CCOCC2)=NC1=O)Nc1ccccc1Cl (stereo unspecified)	n	40	n	n	n
N#Cc1cnc(SCC(=O)Nc2ccccc2C(F)(F)F)nc1N	n	32	n	n	n
CCCN(CCC)C(=O)c1c[nH]c2ccc(S(=O)(=O)N(C)c3ccc(Cl)cc3)cc2c1=O	n	x	x	x	n
CCN1CCN(S(=O)(=O)c2ccc(Cl)c(C(=O)NC3CC3)c2)CC1	n	n	n	n	n
CCCn1nnnc1NCc1ccc(C(C)C)cc1	n	34	n	n	n
CC(=O)Nc1sc2c(c1-c1nc3ccccc3s1)CCN(C(C)C)C2	n	n	n	n	47.5
CCCOc1ccc(-c2c(C(=O)N/N=C/c3cccs3)nnn2-c2nonc2N)cc1	49	n	n	n	n
CCc1ccc(S(=O)(=O)c2nnn3c2nc(Nc2cccc(C)c2C)c2sccc23)cc1	n	x	x	x	n
CCOC(=O)c1c(-c2ccc(C)cc2)cn2ccccc12	n	n	n	n	n
O=C1/C(=C/C=C/c2ccco2)SC(=S)N1NS(=O)(=O)c1ccccc1	n	42	n	n	n
c1ccc(CN2CCN(c3nc4ccccc4n4cnnc34)CC2)cc1	n	68	n	n	n
CCN(CC(=O)NC)S(=O)(=O)c1ccc(Br)cc1	33.8	n	n	n	n
Cc1cc(C)cc(NC(=O)Nc2ccc(-n3ccc(C(F)(F)F)n3)cc2)c1	n	n	n	n	n
O=C(c1cncc(Br)c1)N1CCN(S(=O)(=O)c2ccccc2C(F)(F)F)CC1	n	40	n	n	n
Cc1ccc(C)c(-c2csc(-c3c(N)c(C(=O)c4ccc5c(c4)OCO5)n4ccccc34)n2)c1	n	x	x	x	n
COCCNc1nc(NCC2CCCCC2)c2sc(-c3ccccc3)cc2n1	x	x	n	u	x
SMILES	D2 PAM-1	D2 antag	D2 PAM-2	D2 ag-1	D2 ag-2
O=C(CCCOc1ccccc1)N1CCN(C(=O)c2ccco2)CC1	n	n	n	n	n
CCCCN1C(=O)c2ccc(C(=O)N(C)CC(=O)Nc3ccc(OCC)c(OCC)c3)cc2C1=O	x	x	n	n	x
CCOc1cc(C(=O)NCc2nc(-c3cccc(C)c3)no2)cc(OCC)c1OCC	n	x	x	x	n
Cc1noc(/C=C/N(C)C)c1S(=O)(=O)N1CCCC(C(=O)Nc2ccc(F)cc2F)C1 (stereo unspecified)	n	54	n	n	n
Cc1ccc2nc(N3C(=O)C(O)=C(C(=O)c4ccco4)C3c3ccc(O)cc3)sc2c1 (stereo unspecified)	n	n	x	x	n
CCC(C)c1ccc(NC(=S)N2CCN(c3ccccn3)CC2)cc1 (stereo unspecified)	n	n	n	n	30
CCSc1nnc(NC(=O)c2csc3c2CCCC3)s1	n	40.2	n	n	n
CC1CCCC(C)N1C(=O)CN1C(=O)C(C)(C)Oc2ccc(C(=O)NC3CCCCC3)cc21 (stereo unspecified)	n	n	n	n	n
Cc1cc2ccccn2c1C(=O)c1ccc([N+](=O)[O-])o1	n	36.4	n	n	n
CCOC(=O)c1ccc(NC(=O)CSC2=NC(=O)C(CC)C(=O)N2)cc1 (stereo unspecified)	n	47	n	n	n
Cc1cc2[nH]c(=O)c(=O)[nH]c2cc1S(=O)(=O)NC1CCCCC1C (stereo unspecified)	n	n	n	n	n
CN(C(=O)CSc1nncn2c1cc1occc12)c1ccccc1	x	x	x	x	n
O=C(O)c1cc(N/N=C/c2ccc(N3CCOCC3)s2)ccc1Cl	n	n	n	n	n
COc1ccc(CNC(=O)CCCCCn2c(=O)[nH]c3ccccc3c2=O)cc1	n	x	x	x	x
O=C(NNc1nc2c(F)cc(F)cc2s1)C1=COCCO1	n	39	n	n	n
CC1CCCCC1NC(=O)CCNS(=O)(=O)c1cc(Br)cnc1N (stereo unspecified)	n	32.9	n	n	n
C=C1CCN([C@@H](CC(C)C)C(=O)N2CCOCC2)S(=O)(=O)c2ccccc21	x	x	n	n	x
CC1CCC(NC(=O)c2ccc3c(c2)N(Cc2ccccc2F)C(=O)c2ccccc2S3=O)CC1 (stereo unspecified)	n	x	x	x	n
Cc1ccc(S(=O)(=O)N2CCC(C(=O)N3CCCC3C(=O)N[C@@H](CC(C)C)C(=O)NCC(N)=O)CC2)cc1 (stereo partly specified)	n	n	n	n	n
Cc1nn(C)c(C)c1N1C(=O)c2cccc3c(N)ccc(c23)C1=O	n	n	n	n	115
Cn1c(CN2CCN(c3ccc(Cl)cc3)CC2)nc2ccccc21	n	n	n	n	n
CC(Sc1nccn1C)C(=O)Nc1ccc(Cl)cn1 (stereo unspecified)	n	49	n	n	n
Cn1c(=O)c2c(-c3ccccc3Br)n(C(C)(C)C)cc2n(C)c1=O	n	x	x	x	n
CCc1ccc(NC(=O)CCC(=O)Nc2nnc(C(C)C)s2)cc1	n	43	n	n	n
COc1ccc(OC)c(N(C(=O)c2snc(C(N)=O)c2N)C(C(=O)NCc2ccccc2)c2ccc(O)cc2)c1 (stereo unspecified)	n	43.4	n	n	n
CC(C)(C)OC(=O)N1CCc2nc(N3CCN(c4ncccn4)CC3)ncc2C1	n	x	x	x	n
COc1ccccc1N1CCN(c2ncnc3c2cnn3C)CC1	n	x	x	x	n
COc1ccccc1-[n+]1c(C)cc(/C=C2\Sc3ccccc3N2C)cc1C	n	n	n	n	89
Cc1ccccc1CNC(=O)CCCn1c(=O)c2cccn2c2ccccc21	n	x	x	x	n
COc1ccc(Cc2nnc(SCC(=O)NC3(C#N)CCCCC3)n2N)cc1	n	n	n	n	n
